Laboratory results: PubChem BioAssay AID588403 (Broad Institute, 2011)
Active and inactive are the calls of the source.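 Rule for the calls: active = dose-dependent signal loss with a fitted half-maximal concentration at or below 35 µM; inconclusive = flat fit with 30 to 70% signal loss, or poor fit; inactive = the rest.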

Assay: compounds quenching DiI signal without cells – biochemical, powder samples, plate reader fluorescence, artefact control for SR-BI HDL uptake inhibitor project, dose response (AID 588403)

SMILES	outcome
CC(C(=O)NC1CCCC1)N(C(=O)Cn1nnc(-c2ccccc2F)n1)C1CCCCC1 (stereo not given)	inactive
O=C(Nc1nc(-c2ccc3c(c2)CCN3C(=O)C2CC2)cs1)c1ccco1	inactive
CCCCCCC1CCC/C1=N\NC(N)=S (stereo not given)	inactive
CC(C(=O)NC1CCCC1)N(C(=O)Cn1nnc(-c2cccc(F)c2)n1)C1CCCCC1 (stereo not given)	inactive
CCC(=O)N1CCc2cc(-c3csc(NC(=O)c4ccc(F)c(OC)c4)n3)ccc21	inactive
Cc1ccc(-c2nnn(CC(=O)N(C3CCCCC3)C(C)C(=O)NC3CCCC3)n2)cc1 (stereo not given)	inactive
COc1ccccc1-c1nnn(CC(=O)N(C2CCCCC2)C(C)C(=O)NC2CCCC2)n1 (stereo not given)	inactive
CS(=O)(=O)N1CCc2cc(-c3csc(NC(=O)c4ccco4)n3)ccc21	inactive
CC(C(=O)NC1CCCC1)N(C(=O)Cn1nnc(-c2ccc(Cl)cc2)n1)C1CCCCC1 (stereo not given)	inactive
COc1ccc(-c2cc(CC(=O)N(C3CCCCC3)C(C)C(=O)NC3CCCC3)no2)cc1OC (stereo not given)	inactive
CCC(=O)N1CCc2cc(-c3csc(NC(=O)c4cccc(OC)n4)n3)ccc21	inactive
COc1cccc(-c2nnn(CC(=O)N(C3CCCCC3)C(C)C(=O)NC3CCCC3)n2)c1 (stereo not given)	inactive
CCC(=O)N1CCc2cc(-c3coc(N)n3)ccc21	inactive
O=C(Nc1nc(-c2ccc3c(c2)CCN3)cs1)c1ccco1	inactive
CC(C)C(=O)N1CCc2cc(-c3csc(NC(=O)c4ccco4)n3)ccc21	inactive
COc1ccc(-c2nnn(CC(=O)N(C3CCCCC3)C(C)C(=O)NC3CCCC3)n2)cc1OC (stereo not given)	inactive
CCC(=O)N1CCc2cc(-c3csc(NC(=O)c4cc(OC)cc(OC)c4)n3)ccc21	inactive
CCC(=O)N1CCc2cc(-c3cnc(NC(C)=O)[nH]3)ccc21	inactive
CCC(=O)N1CCc2cc(-c3coc(NC(=O)c4ccco4)n3)ccc21	inactive
COc1ccc(-c2nnn(CC(=O)N(CC(=O)NC3CCCC3)C3CCCCC3)n2)cc1OC	inactive
CC(C(=O)NC1CCCC1)N(C(=O)Cn1nnc(-c2ccc3c(c2)OCO3)n1)C1CCCCC1 (stereo not given)	inactive
COC(=O)N1CCc2cc(-c3csc(NC(=O)c4ccco4)n3)ccc21	inactive
CC(C(=O)NC1CCCC1)N(C(=O)Cn1nnc(-c2ccccc2Cl)n1)C1CCCCC1 (stereo not given)	inactive
CCC(=O)N1CCc2cc(-c3csc(NC(=O)c4cccc(OC)c4)n3)ccc21	inactive
O=C(CN(C(=O)Cn1nnc(-c2ccc3c(c2)OCO3)n1)C1CCCCC1)NC1CCCC1	inactive
CCC(=O)N1CCc2cc(-c3csc(NC(=O)c4ccco4)n3)ccc21	inactive
C[C@@H]1CN([C@H](C)CO)C(=O)c2cc(NC(=O)Cc3cn(C)c4ccccc34)ccc2O[C@H]1CN(C)S(=O)(=O)c1ccc(Cl)cc1	inactive
CC(C(=O)NC1CCCC1)N(C(=O)Cn1nnc(-c2ccc(F)cc2)n1)C1CCCCC1 (stereo not given)	inactive
CCC(=O)N1CCc2cc(-c3csc(NC(=O)c4cccc(OC(F)(F)F)c4)n3)ccc21	inactive
CCC(=O)N1CCc2cc(-c3cnc(NC(=O)c4ccco4)[nH]3)ccc21	inactive
